Measurements reported in the supplement of paper PMC6135742.
Structures can show the parent of a compound that is named as a salt. ± gives the standard deviation of the averaged measurements. In all, about 2,600 compounds were measured (“MBP+ mature oligodendrocyte number relative to DMSO vehicle control”: median about -0.34, highest 2% from about 13 on). The sample holds the highest values, similar compounds and a random draw of the others, so the mix is not that of the screen.

System: jimpy (Plp1 jimpy) mouse iPSC-derived oligodendrocyte progenitor cells
Assay: MBP+ mature oligodendrocyte number relative to DMSO vehicle control (SDs above negative control mean); higher = more surviving jimpy oligodendrocytes (rescue)
Details: 10 µM; 3 days
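Also: 10 µM single dose with 3-day oligodendrocyte differentiation.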

Structure (SMILES)	MBP+ mature oligodendrocyte number
NC(N)=NCc1cccc(I)c1 [m-Iodobenzylguanidine hemisulfate]	16.6
CCN(CC)CCn1c(=O)c(Cc2ccc(OC)cc2)nc2ccccc21 [Caroverine hydrochloride]	-0.211
Cc1ccc(S(=O)(=O)OCC(=O)Nc2ccc(C(=O)O)c(O)c2)cc1	2.29
CC[n+]1c(/C=C/C=C2/N(C)c3ccccc3C2(C)C)sc2ccccc21	< -4.47
Cc1cc(C(=O)NOCCO)c(Nc2ccc(I)cc2F)n(C)c1=O	-0.892
NCCNS(=O)(=O)c1cccc2c(Cl)cccc12 [A3 hydrochloride]	-2.82
Cc1nnc(C(=O)NC(C)(C)c2nc(C(=O)NCc3ccc(F)cc3)c(O)c(=O)n2C)o1 [Raltegravir (MK-0518)]	55.9
Cn1c(N2CCCCS2(=O)=O)nc(C(=O)NCc2ccc(F)cc2)c(O)c1=O	< -6.7
O=C(O)c1ccccc1Nc1cccc(C(F)(F)F)c1 [Flufenamic acid]	1.25
O=C(Nc1cccc(C(F)(F)F)c1)Nc1cc(S(=O)(=O)NC2CC2)ccc1-c1ccsc1	18.2
COc1cc(OC)cc(-c2cc3cnc(N)nc3nc2NC(=O)NC(C)(C)C)c1	-2.43
CC[C@H](NC(=O)c1c(C)c(-c2ccccc2)nc2ccccc12)c1ccccc1	-1.61
O=C1NC(=O)/C(=C\c2ccc3nccnc3c2)S1	-0.833
FC(F)(F)c1ccccc1-n1ccnc1 [1-[2-(Trifluoromethyl)phenyl]imidazole]	-0.176
Clc1ccccc1C(c1ccccc1)(c1ccccc1)n1ccnc1 [Clotrimazole]	15.7 ± 1.2
O=C(NCCO)c1cccc(-c2cc(Nc3ccc(OC(F)(F)F)cc3)ncn2)c1	-0.394
CC(=O)[C@H]1CC[C@H]2[C@@H]3CC=C4C[C@@H](OS(=O)(=O)O)CC[C@]4(C)[C@H]3CC[C@]12C [Pregnenolone sulfate sodium]	0.467
O=C1NC(=O)C(=Cc2ccc(-c3ccc(F)cc3)o2)S1 (stereo in doubt)	0.66
Clc1ccc(C(c2ccc(Cl)cc2)[n+]2ccn(CC(OCc3ccc(Cl)cc3Cl)c3ccc(Cl)cc3Cl)c2)cc1 (stereo not drawn) [Calmidazolium chloride]	< -3.34

Structure (SMILES)	MBP+ mature oligodendrocyte number
CC(C)OC(=O)C(C(=O)OC(C)C)=C1SC=CS1 [Malotilate]	19
CCN(C(=O)c1c(O)c2c(Cl)cccc2n(C)c1=O)c1ccccc1 [Laquinimod]	1.45
O=C(O)[C@H](CC(=O)N1C[C@H]2CCCC[C@H]2C1)Cc1ccccc1 [Mitiglinide calcium]	-1.54
COc1ccccc1N1CCN(CCN(C(=O)c2ccc(F)cc2)c2ccccn2)CC1 [p-MPPF dihydrochloride]	6.54
CNCc1ccc(C)c(NC(=O)c2ccc(Nc3nc(-c4ccccc4)c4ccccc4n3)cc2)c1	< -6.35
Cc1ccc(C(=O)Nc2ccc(S(=O)(=O)O)c3cc(S(=O)(=O)O)cc(S(=O)(=O)O)c23)cc1NC(=O)c1cccc(NC(=O)Nc2cccc(C(=O)Nc3cc(C(=O)Nc4ccc(S(=O)(=O)O)c5cc(S(=O)(=O)O)cc(S(=O)(=O)O)c45)ccc3C)c2)c1 [Suramin sodium salt]	-1.35
Cc1ccc(NC(=O)c2cccc(N(C)C)c2)cc1NC(=O)c1ccc(O)cc1	14.6
C[C@]12CC[C@@H]3c4ccc(O)cc4CC[C@H]3[C@@H]1CC[C@@H]2O [Estradiol]	5.47
C[C@]12CC[C@@H]3c4ccc(O)cc4CC[C@H]3[C@@H]1CC[C@@H]2O [beta-Estradiol]	3.17
C[C@]12CC[C@@H]3c4ccc(O)cc4CC[C@H]3[C@@H]1CCC2=O [Estrone]	21.6 ± 26
C[C@]12CC[C@@H]3c4ccc(O)cc4CC[C@H]3[C@@H]1C[C@@H](O)[C@@H]2O [Estriol]	-0.78
Nc1nc2ccc(Cl)cc2n2c(-c3ccccc3)nnc12	0.304
Oc1c2ccccc2c2c3c(cccc13)N=N2	-2.59 ± 1.1
CCCCCCCCCCCCCCCC(=O)OC[C@H](O)[C@H]1OC(=O)C(O)=C1O [L-Ascorbyl 6-palmitate]	-1.84
N[C@@H](Cc1cc(I)c(Oc2cc(I)c(O)c(I)c2)c(I)c1)C(=O)O [L-Thyroxine]	-1.06
c1ccc(-c2ccc(C(c3ccccc3)n3ccnc3)cc2)cc1 (stereo not drawn) [Bifonazole]	52.3
N#Cc1ccc(C(c2ccc(C#N)cc2)n2cncn2)cc1 [Letrozole]	3.69
CC(N)(Cc1ccc(O)cc1)C(=O)O (racemic) [DL-alpha-Methyl-p-tyrosine]	1.37
O=C(/C=C/c1ccc(O)cc1)CC(=O)/C=C/c1ccc(O)cc1 [Bisdemethoxycurcumin]	0.659
